Measured values from PubChem BioAssay (Tox21).
Several values for one entry are separate records, joined by “and”; a condition that tells them apart may be missing. Identical values can stand only once. Values without a mark were called inactive. A call without a number means that no potency is given here. Activity calls are given as the source filed them. Calls come from the whole dose curve; as a rule, active = well fitted curve in the direction sought with a large enough effect in the repeat runs; inconclusive = weak or mixed curves; inactive = flat fitted curve, though single readings scatter.

Assay: qHTS assay to test for compound auto fluorescence at 590 nm (red) in HepG2 cell free culture (AID 720684)
Conditions: cell-free medium autofluorescence, red 540/590 nm; series mostly up to 91.3 µM; fluorescence, % of Rose Bengal: at the top concentration
Source text: U.S. Tox21 Program National Center for Advancing Translational Sciences [NCATS] NIH Chemical Genomics Center [NCGC] U.S. Environmental Protection Agency [EPA] National Institutes of Environmental Health Sciences [NIEHS] National Toxicology Program [NTP] U.S. Food and Drug Administration [FDA] Tox21 Assay Overview: Compound auto fluorescence often interferes with screening of the compound library against various biological targets and signaling pathways. Some of these compounds may have fluorophoric properties. Such properties may interfere with the assay outputs resulting in false positives and/or negatives. To decrease such complications and ensure the compound activities are relevant in terms of biological response, the Tox21 10K compound library was screened for auto fluorescence. From the fluorophores used as reporter signals in our screening assays, the auto fluorescence equivalencies of compounds against three fluorophores have been evaluated: Triamterene, Fluorescein and Rose Bengal sodium for blue, green and red fluorescence, respectively. The fluorescence intensities were measured using Excitation/Emission wavelengths at 405/460nm, 485/535nm and 540/590nm for blue, green and red labels, respectively. This assay includes the red fluorescence data.
Tox21 Assay Protocol Summary: 5 uL of culture medium (MEM containing 10% FBS) per well was dispensed into black wall/clear bottom 1536-well plates using a Multidrop Combi Dispenser (ThermoFisher Scientific, Waltham, MA). After 23 nL compound or DMSO vehicle was transferred into assay plate by a pintool work station (Kalypsys, San Diego, CA), fluorescence intensities in the assay plates were measured by an Envision (PerkinElmer, Shelton, CT) plate reader using three labels for measuring blue, green and red fluorescence at […] 460, 535 and 590nm respectively.
Potency is the fitted concentration of half-maximal effect; tags give direction and shape of the fitted curve or compound fluorescence and quenching.

Structure (SMILES)	Potency	fluorescence, % of Rose Bengal
Cc1cc(C)nc(NS(=O)(=O)c2ccc(N)cc2)n1	inactive	
Cc1ncc([N+](=O)[O-])n1CCO	inactive	
CCCCC(CC)C(=O)O (stereo not given)	inactive	
NC(=O)n1c(O)c(C(=O)c2cccs2)c2cc(Cl)ccc21		0.0149% [at 46 µM]
C=CCc1ccc(O)c(OC)c1	inactive	
O=C1NC(=O)C(c2ccccc2)(c2ccccc2)N1	inactive	
CC/C(=C(\c1ccccc1)c1ccc(OCCN(C)C)cc1)c1ccccc1	inactive	
COc1ccc(C(Cl)=C(c2ccc(OC)cc2)c2ccc(OC)cc2)cc1	inactive	
COc1cccc(O)c1O		0.15% [at 95.7 µM]
CC(C)C(=O)Nc1ccc([N+](=O)[O-])c(C(F)(F)F)c1	inactive	
CCCCCCCC(=O)OCC(COC(=O)CCCCCCC)OC(=O)CCCCCCC	inactive	
Nc1c(N=Nc2ccc(-c3ccc(N=Nc4cc(S(=O)(=O)O)c5ccccc5c4N)cc3)cc2)cc(S(=O)(=O)O)c2ccccc12	inactive	
CCCCOC(=O)c1ccc(O)cc1	inactive	
CCN(Cc1c(F)cccc1Cl)c1c([N+](=O)[O-])cc(C(F)(F)F)cc1[N+](=O)[O-]		0.0284%
CC1(C)O[C@@H]2C[C@H]3[C@@H]4CCC5=CC(=O)C=C[C@]5(C)[C@@]4(F)[C@@H](O)C[C@]3(C)[C@]2(C(=O)CO)O1	inactive	
CCCCCCCCCCCCCCCC[N+](C)(C)Cc1ccccc1	inactive	
C/C=C/C=C/C(=O)O	inactive	
CC(C)NCC(O)c1ccc(O)c(O)c1 (stereo not given)	inactive	
CCc1nc(N)nc(N)c1-c1ccc(Cl)cc1	inactive	
CC12CCC(CC1)C(C)(C)O2	inactive	

Structure (SMILES)	Potency	fluorescence, % of Rose Bengal
C1=CC2C3C=CC(C3)C2C1 (stereo not given)		-0.322%
CN(C)C(=S)SC(=S)N(C)C	inactive	
O=c1[nH]cnc2c1ncn2[C@H]1CC[C@@H](CO)O1	inactive	
NS(=O)(=O)O	inactive	
CN1CCc2cccc3c2[C@H]1Cc1ccc(O)c(O)c1-3	inactive	
O=C1c2c(O)cccc2Cc2cccc(O)c21	inactive	
O=C1OC2(c3ccccc31)c1cc(Br)c(O)c(Br)c1Oc1c2cc(Br)c(O)c1Br	3.16 µM [fluorescent] (active) and 2.82 µM [fluorescent] (active) and 2.51 µM [fluorescent] (active)	
Nc1ccc(S(N)(=O)=O)cc1	inactive	
CC(=O)Nc1c(I)c(NC(C)=O)c(I)c(C(=O)O)c1I	inactive	
CN1[C@@H]2CC(OC(=O)[C@H](CO)c3ccccc3)C[C@H]1[C@@H]1O[C@@H]12 (stereo not given in full)	inactive	
CCCc1cc(=O)[nH]c(=S)[nH]1	inactive	
O=S1(=O)OC(c2ccc(O)cc2)(c2ccc(O)cc2)c2ccccc21	inactive	
CN(C)C(=O)Nc1ccc(Cl)c(Cl)c1	inactive	
Cc1ncc([N+](=O)[O-])n1C	inactive	
COc1ccc2cc(S(=O)(=O)N[C@H](CC(=O)N[C@H](Cc3ccc(CN4[C@H](C)CCC[C@@H]4C)cc3)C(=O)N(C)C(C)C)c3ccc4c(c3)OCO4)ccc2c1		-0.0008%
CC1(C)S[C@@H]2[C@H](NC(=O)[C@H](N)c3ccccc3)C(=O)N2[C@H]1C(=O)O	inactive	
Cc1cc(=O)oc2cc(O)ccc12	inactive	
Nc1ccc(O)c([N+](=O)[O-])c1		0.207%
F[B-](F)(F)F	inactive	
CCN(CC)C(=O)c1cccc(C)c1	inactive	
